# PubChem BioAssay AID652015 (National Center for Advancing Translational Sciences (NCATS), 2013)
# Results filed as inconclusive are left out. A number with no mark means an inactive call. Activity calls are given as the source filed them. Calls come from the whole dose curve; as a rule, active = well fitted inhibition curve with a large enough effect; inconclusive = small, poorly fitted or top-dose-only effect; inactive = no such curve, though single readings can be large or run the other way.
# Target: Coelenterazine h 2-monooxygenase (Renilla reniformis) (UniProt P27652)
# Sequence (P27652 whole entry, looked up): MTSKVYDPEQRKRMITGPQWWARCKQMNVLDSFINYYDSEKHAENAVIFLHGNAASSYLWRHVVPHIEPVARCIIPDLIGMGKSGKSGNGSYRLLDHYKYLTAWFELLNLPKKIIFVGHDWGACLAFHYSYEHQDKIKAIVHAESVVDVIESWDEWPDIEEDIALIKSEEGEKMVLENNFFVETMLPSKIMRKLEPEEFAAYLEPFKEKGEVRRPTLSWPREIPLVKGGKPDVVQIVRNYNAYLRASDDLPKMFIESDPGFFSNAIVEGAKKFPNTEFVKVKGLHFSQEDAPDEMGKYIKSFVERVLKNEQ
# Assay: qHTS Assay for Inhibitors of Sea Pansy Luciferase from the GSK Published Protein Kinase Inhibitor Set
# Details: purified Renilla luciferase, luminescence; series mostly up to 57.5 µM; activity change, negative = inhibition: at the top concentration
# Method in brief: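 qHTS (roughly 60 uM down to 300 pM) against 1 nM Renilla luciferase, substrate coelenterazine h 5 uM, Tris acetate pH 7.5 buffer with NaCl, Tween-20 and BSA. Luminescence measured after an average 2 min incubation.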
# Potency is the fitted concentration of half-maximal effect.
Structure (SMILES),"activity change, negative = inhibition",Potency
CCCN1CCC(Oc2cc(Nc3nc(Nc4cccc(F)c4C(N)=O)c4cc[nH]c4n3)c(OC)cc2Cl)CC1,64.1%,–
COc1cc(Nc2ncc(-c3ccccc3)o2)cc(OC)c1OC,24.1%,–
CN1CCC(n2cnc(-c3ccc(F)cc3)c2-c2ccnc(Nc3ccccc3)n2)CC1,23.2%,–
O=C1NC(=O)C(c2ccc(Cl)cc2)=C1Nc1ccc(Cl)c(C(=O)O)c1,21.8%,–
Nc1nccc(-c2c(-c3ccc(F)cc3)ncn2C2CCNCC2)n1,–,inactive
Nc1nonc1-c1nc2cnccc2n1C1CC1,21.9%,–
CCn1c(-c2nonc2N)nc2cncc(C(=O)N3CCNCC3)c21,43%,–
COC(=O)Nc1nc2ccc(Oc3ccc(NC(=O)Nc4cccc(Cl)c4)cc3)cc2[nH]1,-8.53%,–
CC(C)c1ccc2c(N=Nc3ccc(S(N)(=O)=O)cc3)c(O)[nH]c2c1,10.9%,–
O=S1CCN(Cc2ccc(-c3ccc4ncnc(Nc5ccc(OCc6ccccc6)c(F)c5)c4c3)o2)CC1,27%,–
COC(=O)c1cncc(C=Cc2c(C)cc(O)cc2C)c1,31.7%,–
CCn1c(-c2nonc2N)nc2cnc(Oc3cccc(NC(=O)c4ccc(OCCN5CCOCC5)cc4)c3)cc21,25.6%,–
COc1ccc(Nc2ncc(-c3ccccc3)o2)cc1OC,2.7%,–
ON=C1CCc2cc(-c3nc(C4CCNCC4)[nH]c3-c3ccncc3)ccc21,46.1%,–
COc1cc(Nc2ncc(-c3ccccc3)o2)cc(OC)c1,12.4%,–
COC(=O)Nc1nc2ccc(Oc3ccc(NC(=O)Nc4cc(C(F)(F)F)ccc4F)cc3)cc2s1,22.7%,–
COC(=O)Nc1nc2ccc(Oc3ccc(NC(=O)Nc4cccc(Br)c4)cc3)cc2[nH]1,0.676%,–
O=C(O)c1ccc(Oc2nccc(-c3c(-c4ccc(F)cc4)ncn3C3CCNCC3)n2)cc1,36%,–
Cc1ccc2c(-c3ccnc(Nc4ccccc4)n3)c(-c3ccc(F)cc3)nn2n1,22.8%,–
CN1CCN(CCCNc2nc3ccc(Oc4ccc(NC(=O)Nc5cc(C(F)(F)F)ccc5F)cc4)cc3[nH]2)CC1,–,23.1 µM (active)

Structure (SMILES),"activity change, negative = inhibition",Potency
O=S1CCN(Cc2ccc(-c3ccc4ncnc(Nc5ccc(OCc6cccc(F)c6)c(Cl)c5)c4c3)o2)CC1,47.3%,–
CNC(=O)c1cncc(C=Cc2ccccc2C)c1,53.9%,–
CNC(=O)c1ncccc1Nc1nc(Nc2cc3c(cc2OC)CCCN3C(=O)CN(C)C)nc2[nH]ccc12,73.7%,–
Cc1ccc2[nH]c(O)c(N=Nc3ccc(S(N)(=O)=O)cc3)c2c1,30%,–
CC(C)(C)c1ccc(Oc2nccc(-c3c(-c4ccc(F)cc4)ncn3C3CCNCC3)n2)cc1,31.2%,–
O=C1NC(=O)C(c2cccc(Cl)c2)=C1Nc1ccc(Cl)c(C(=O)O)c1,30.4%,–
COc1ccc(-c2cc(-c3cn[nH]c3-c3ccccn3)ccn2)cc1,29.3%,–
CCS(=O)(=O)c1ccc(OC)c(Nc2ncc(-c3cccc(-c4ccccc4F)c3)o2)c1,11.3%,–
NS(=O)(=O)c1ccc(N=Nc2c(O)[nH]c3cccc(CCc4ccncc4)c23)cc1,9.9%,–
c1cnn2ncc(-c3ccnc(Nc4ccc5c(c4)OCCO5)n3)c2c1,61%,–
Fc1ccc(-c2ncn(C3CCNCC3)c2-c2ccnc(Oc3ccc(Cl)cc3)n2)cc1,33.6%,–
Nc1nc(-c2cccc(Cl)c2)c(-c2ccc3ncccc3n2)s1,-0.406%,–
COc1cccc(-n2ncc3c(NN=Cc4ccc(S(C)(=O)=O)cc4)ncnc32)c1,53.9%,–
COc1ccc2ncn(-c3cc(OC(C)c4ccccc4Cl)c(C(N)=O)s3)c2c1 (centres undefined),8.76%,–
CCOc1nccc2c1nc(-c1nonc1N)n2CC,45.4%,–
CC(C)(CO)CNC(=O)c1ccc2[nH]c(O)c(N=Nc3ccc(S(N)(=O)=O)cc3)c2c1,11.9%,–
O=S1CCN(Cc2ccc(-c3ccc4ncnc(Nc5ccc(OCc6ccccc6)c(Cl)c5)c4c3)o2)CC1,48.7%,–
CN(c1ccc(NC(=O)Nc2ccc(OC(F)(F)F)cc2)cc1)c1ccnc(Nc2cccc(S(N)(=O)=O)c2)n1,0%,–
COc1ccccc1-c1cc(C=C2C(=O)Nc3ncc(Br)cc32)cc(Br)c1O,–,8.19 µM (active)
